The list is not random: actives were taken first. Their share in the collection is about 9.9%.
HPGD block: inhibitors of human 15-hydroxyprostaglandin dehydrogenase (HPGD); P15428; purified HPGD, NADH fluorescence kinetic, PGE2 substrate; Potency, µM, for inactives: at the top dose activity change, negative = inhibition, most hits filed as inhibitors; actives 4.3% (n = 150,000)
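20 nM HPGD preincubated 15 min at room temperature with compound in 50 mM Tris-HCl pH 8, 0.01% Tween 20. Started with 1 mM NAD+ and 30 uM prostaglandin E2; NADH fluorescence (360/450 nm) read 5 times over 30-s intervals, last minus first.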
KDM4E inh: JMJD2E (human) inhibition; JMJD2E catalytic domain, FDH-coupled NADH fluorescence (FDH is formaldehyde dehydrogenase); Potency, µM (titrated, usually from 57.1 µM), for the others: at the highest dose activity change, negative = inhibition, actives largely listed as inhibitors; actives 1.6% (n = 230,000); AID 2147;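 note: 0% = wells with enzyme and -100% = buffer wells without enzyme; nearly all actives have a fitted effect of over 50% in size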
Target sequence (B2RXH2 1-337 limits assumed): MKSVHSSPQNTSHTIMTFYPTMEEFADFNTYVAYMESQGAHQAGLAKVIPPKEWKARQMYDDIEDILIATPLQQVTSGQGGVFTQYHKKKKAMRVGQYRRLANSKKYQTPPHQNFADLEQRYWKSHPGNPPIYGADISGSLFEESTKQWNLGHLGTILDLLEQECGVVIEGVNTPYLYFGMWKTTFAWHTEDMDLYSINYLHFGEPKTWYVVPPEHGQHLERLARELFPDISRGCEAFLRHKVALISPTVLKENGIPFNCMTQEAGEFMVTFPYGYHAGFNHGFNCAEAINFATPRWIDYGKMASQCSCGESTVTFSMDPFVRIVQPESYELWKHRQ
ALDH1A1 block: inhibitors of human aldehyde dehydrogenase 1A1; P00352; Purified ALDH1A1, NADH fluorescence, propionaldehyde substrate; Potency, µM (highest dose often 75.3 µM), for inactives: at the highest dose activity, negative = inhibition, hits mostly inhibitors; actives 7.3% (n = 220,000); AID 1030;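 note: plate controls were no enzyme wells and a reference inhibitor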
Tau fibril ThT: tau fibrillization inhibition (ThT binding). P10636. recombinant tau K18 P301L, heparin-induced fibrillization, ThT fluorescence. Potency, µM (doses to about 57.4 µM), without a hit: at the top dose activity, negative = inhibition, hits mostly inhibitors. actives 2.1% (n = 270,000). AID 1460; active = well fitted curve in the direction sought with a large enough effect; inconclusive = small, poorly fitted or top-dose-only effect, or another doubt; inactive = no such curve, though single readings can be large; an effect the other way counts as inactive or inconclusive; note: nearly all actives have a fitted effect of over 55% in size
Target sequence (P10636 561-689 P618L limits assumed): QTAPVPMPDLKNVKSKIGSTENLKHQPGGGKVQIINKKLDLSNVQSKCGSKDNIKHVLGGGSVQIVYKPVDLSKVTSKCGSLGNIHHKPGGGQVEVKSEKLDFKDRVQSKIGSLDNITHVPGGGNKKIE
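ThT emission at 510 nm, taken 1 hr after adding 30 uM dye, quantifies aggregates formed when 20 uM heparin acts on human tau K18 P301L for 6 hr at 37 C.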
Tau fluor cs: counter-screen for tau fibril formation inhibitors; tau K18 P301L Alexa594 fluorescence, heparin fibrillization; Potency, µM (titrated, usually from 57.7 µM), without a hit: top-dose activity change, negative = decrease; actives 0.93% (n = 280,000); active = well fitted curve in the direction sought with a large enough effect; inconclusive = small, poorly fitted or top-dose-only effect, or another doubt; inactive = no such curve, though single readings can be large; an effect the other way counts as inactive or inconclusive; note: nearly all actives have a fitted effect of over 55% in size
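Human tau K18 P301L (15 uM unlabeled, 0.24 uM Alexa 594-labeled) in 100 mM sodium acetate pH 7 with 20 uM heparin, 6 hr at 37 C. ThT 30 uM added, 1 hr ambient; Alexa 594 FP and total fluorescence read at 555/632 nm.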
Tau FP inhib: blocks human tau fibril formation measured by polarization | P10636 | K18 P301L tau heparin fibrillization, Alexa594 FP, 6 h | Potency, µM (highest dose often 57.7 µM), for the others: at the highest dose activity, negative = inhibition, hits mostly inhibitors | actives 0.39% (n = 280,000) | AID 1468; active = well fitted curve in the direction sought with a large enough effect; inconclusive = small, poorly fitted or top-dose-only effect, or another doubt; inactive = no such curve, though single readings can be large; an effect the other way counts as inactive or inconclusive; note: nearly all actives have a fitted effect of over 55% in size
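Quantitative HTS format: compounds meet 15 uM recombinant K18 P301L tau and Alexa 594-tau tracer in 100 mM sodium acetate pH 7; 20 uM heparin triggers fibrillization at 37 C over 6 hr; FP gives the signal.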
* = called active by the depositor; ? = inconclusive; . = no result given; [ ] = another dose, or the depositor's remark. Unless noted, calls come from the whole dose curve; as a rule, active = well fitted inhibition curve with a large enough effect (not every such curve was filed as active); inconclusive = small, poorly fitted or top-dose-only effect, or another doubt; inactive = no such curve, though single readings can be large or run the other way. Unless noted, % is set by controls: 0 for no effect and ±100 for the full control effect; potency is the fitted concentration of half-maximal effect.

SMILES	HPGD block	KDM4E inh	ALDH1A1 block	Tau fibril ThT	Tau fluor cs	Tau FP inhib
Cc1c(C(=O)N2CCCC2)sc(NC(=O)c2ccccc2)c1C#N	?	-8%	2%	-15%	-6%	7%
Cc1ccc(-c2nc3ccccc3o2)cc1NC(=O)c1cccc2c(Cl)cccc12	.	.	.	-5%	-9%	-7%
COC(=O)C1=C(C)N(CCc2c[nH]c3ccccc23)C(=O)/C1=C\N(C)C	.	-1%	13µM*	14µM*	?	-17%
CC(=O)c1ccsc1-c1c(C)cc2oc(=O)cc(-c3ccccc3)c2c1C	40µM*	.	?	?	-12%[81.3 µM]	-8%[81.3 µM]
Clc1ccc(-n2ncc3c(NCc4cccs4)ncnc32)cc1	0%	7%	1.6µM*	-8%	-27%	7%
S=c1[nH]cc(-c2ccccc2)[nH]1	.	?	.	-2%	1%	1%
CCN(CC(=O)Nc1ccc(C(C)=O)cc1)CC(=O)Nc1cccc(OC)c1	.	-5%	4%	6%	-1%	4%
Cc1nc(/C(N)=N/OC(=O)Cc2ccccc2)no1	.	1%	10%	-4%	3%	1%
Cc1nc2ccccc2c(=O)n1NC(=O)C1CC1	.	3%	-7%	-2%	-3%	2%
COc1ccc(NC(=O)c2ccsc2NC(C)=O)cc1	.	0%	-1%	-13%	-10%	2%
Cc1ccc2oc(=O)c3cnn(CC(=O)Nc4cccc(C(F)(F)F)c4)c3c2c1	.	.	.	10%	1%	-10%
Cn1cccc1Cc1nnc(SCC(=O)N2CCN(c3ccccc3)CC2)n1-c1ccc(F)cc1	1%	-30%	14µM*	?	-14%	-15%
CC(=O)Nc1cccc(-c2csc(Nc3ccc(Cl)cn3)n2)c1	.	?	-2%	?	13µM*[quencher]	-5%
CCSc1ncc(/C=N/Nc2ccc(Cl)cc2)n1C	-23%	18µM*	?	7.9µM*	6.3µM*[quencher]	-15%
O=C(NC1CCCCCCC1)c1ccc(CNc2c(N3CCOCC3)c(=O)c2=O)cc1	18µM*	2%	?	-9%	-7%	0%
Cc1ccc(-n2c(C)cc(C(=O)CN3CCCCC3)c2C)cc1	13µM*	-21%	-24%	-3%	9%	-1%
COc1ccc(C(=O)NNC(=O)C2CCN(S(=O)(=O)c3ccc(C)cc3)CC2)cc1	.	-4%	0%	1%	2%	-2%
CN(C)S(=O)(=O)c1cccc(NC(=O)COC(=O)c2cc(-c3cccc(Br)c3)nc3ccccc23)c1	-25%	?	-13%	9%	?	13µM*
Nn1c(Cc2cccc3ccccc23)nnc1SCn1nnc2ccccc2c1=O	-16%	-2%	-1%	-9%	-7%	1%
Cc1ccc(NC(=O)COC(=O)c2cc(Cl)cc(Cl)c2)c(Br)c1	-6%	9%	15%	6%	10%	-5%
Cc1ccc(S(=O)(=O)c2cn(Cc3ccccc3Cl)c3ccc(F)cc3c2=O)cc1	.	.	.	2%	2%	0%
CCOc1ccc(C(=O)Nc2ccc(N3CCCC3)cc2)cc1	0%	-5%	?	8.9µM*	?	6%
CN(C)c1ccc(/C=C2\CCCCC2=O)cc1	?	-4%	-10%	?	?	8%
COc1ccc2sc(N(Cc3cccnc3)C(=O)c3cccs3)nc2c1	.	.	.	-6%	-20%	-11%
CCOC(=O)Cn1c(=O)oc2cc(S(=O)(=O)Nc3ccc(F)cc3)ccc21	-14%	-1%	17%	-7%	-15%	0%
SMILES	HPGD block	KDM4E inh	ALDH1A1 block	Tau fibril ThT	Tau fluor cs	Tau FP inhib
O=C(O)CC1(CC(=O)Nc2ccc(F)c(Cl)c2)CCCCC1	.	4%	4µM*	5%	6%	12%
CC(C)(C)OC(=O)N1CCC(c2c(C(=O)N3CCN(c4ccccc4F)CC3)cnn2-c2ccccc2Cl)CC1	.	.	.	?	-13%	9%
CC(Cc1ccc(O)c(O)c1)C(C)Cc1ccc(O)c(O)c1 (stereo not given)	13µM*	22µM*	28µM*	?	16µM*[quencher]	-2%
COc1ccc(C(=O)NC(=S)Nc2ccc([N+](=O)[O-])cc2C)cc1OC	-12%	-8%	14µM*	?	-22%	-4%
Cc1nc2c(C#N)c[nH]n2c(=O)c1CCO	.	?	.	-4%	-1%	1%
CC(O)[C@@H](C(=O)N1CCNCC1)n1cc(CCCCN)nn1 (stereo not given in full)	.	5%	2%	5%	7%	4%
O=c1c2cc3c(nc2[nH]c(=S)n1-c1ccccc1)CCCC3	.	-28%	.	-4%	-10%	-4%
Cc1cc(C(=O)Nc2nc3ccc(Cl)cc3s2)nn1C	.	?	.	-7%	-4%	4%
Cc1cccc(NC(=S)NC(=O)/C=C/c2ccco2)c1	.	-5%	24µM*	?	-28%	-8%
COc1ccc(C2C(C(=O)Nc3ccccc3OC)=C(C)Nc3ncnn32)cc1 (stereo not given)	-10%	6%	14µM*	-6%	-2%	9%
O=S(=O)(Nc1ccc(-c2nc3cccnc3s2)cc1)c1ccccc1F	.	?	.	-8%	-17%	-11%
CCN(CC)c1ccc(/C=N/NC(=O)CCC(=O)NCc2ccccc2)c(O)c1	-17%	25µM*	-11%	-13%	-20%	7%
N#Cc1c(-c2ccccc2)nc(SCC(=O)Nc2ccccc2)[nH]c1=O	-25%	3%	-2%	-6%	-11%	4%
O=C(Nc1ccccc1)C1=C[C@H](C2CCCCC2)C[C@H](OCc2ccc(CO)cc2)O1	.	2%	1%	-15%	-18%	6%
Cc1c(C2=CCN(S(=O)(=O)c3ccc(Br)cc3)CC2)c2ccccc2n1C	-25%	16µM*	-14%	-7%	-15%	5%
N#C/C(=C1/CCCCCN1)c1nnc2n1CCCCC2	-6%	1%	-9%	1%	3%	7%
O=C1CC(c2ccc3c(c2)OCO3)c2cc(O)ccc2O1 (stereo not given)	40µM*	.	?	?	-17%[81.3 µM]	1%[81.3 µM]
CC(=O)c1cccc(Nc2nc(-c3cccc([N+](=O)[O-])c3)cs2)c1	-22%	-12%	?	4µM*	7.1µM*[quencher]	4%
O=S(=O)(Cc1ccccc1)c1nnnn1-c1ccccc1	-20%	6%	0.45µM*	?	-3%	-10%
COc1cccc(-c2cc3nc4c(c(N5CCC6(CC5)OCCO6)n3n2)CCC4)c1	.	?	?	-11%	1%	12%
Cc1ccc(C(=O)N/N=C\c2cccn2C)cn1	14µM*	-2%	-4%	4%	2%	-3%

High-throughput results from PubChem BioAssay.
